Bioassay records deposited in PubChem by Broad Institute.
Tg IFNy HTS: inhibitors of Toxoplasma gondii growth with IFN-gamma; Toxoplasma gondii growth in IFN-gamma-treated host cells; stronger effect = lower value; activity change, negative = inhibition, % (no concentration beside the values); hit rate 3.8% among 69,000; AID 1259416; in the data active = activity change below about -70%, passing the limit was not always enough;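 also: host cells are HeLa cells infected with Toxoplasma gondii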
* hit, by the source's call; i = inactive; ! = a repeat was not active. The full list was thinned out, with hits kept by preference.

SMILES	Tg IFNy HTS
CCc1ccc(S(=O)(=O)N2CCc3nc(-c4ccc(C)cc4)sc3C2)cc1	23.8
CCN1c2cc(C)ccc2-n2cccc2C12CCN(C(=O)Nc1cccc(C)c1)CC2	-58.9
COc1cccc(-c2[nH]ncc2CNC(Cc2cc(=O)[nH]c(C)n2)c2ccc(Cl)cc2)c1 (configuration not stated)	-0.2
COc1ccccc1CN(CCCn1ccnc1)Cc1ccc(F)c(F)c1	-42.3
C#C[C@]1(O)CCC2C3CCC4=CC(=O)CCC4C3C(=C)CC21CC (some centres not stated)	-0.1
CCc1nc(SCC(=O)N(C)Cc2nc3ccc(Cl)cc3[nH]2)n[nH]1	-1.4
COc1ccc(CN2CCN(c3nc4ccccc4s3)CC2)c(OC)c1OC	-20.5
Cc1ccc(NC(=O)N2CCC(c3nc(C(=O)N4CCCC4)c(C)o3)CC2)cc1	-41.1
CCN1c2cc(C)ccc2-n2cccc2C12CCN(C(=O)Nc1ccc(C)c(F)c1)CC2	22.0
Cc1ccc(N2CCCC2=O)cc1S(=O)(=O)NCCc1c(C)noc1C	-22.0
CC(C)[C@@H]1C(=O)NCCC=CC[C@H](C)Oc2ccccc2C(=O)N1C (mixture of isomers)	3.0
Cc1ccc(C)c(N2CCN(C(=O)c3ccc(-n4nc(C(F)(F)F)c5c4CCCC5)cc3)CC2)c1	0.8
COc1ccc(NC(=O)c2nnn(Cc3nc(-c4ccc(OC(C)C)cc4)oc3C)c2C)c(OC)c1	-37.7
CC(C)N(C)CC1CN(CC2CC2)Cc2nccn2C1 (configuration not stated)	44.1
Cc1cc(C)c(NC(=O)c2nnn(Cc3nc(-c4ccc(Cl)cc4)oc3C)c2C)c(C)c1	-48.3
Cc1c(-c2ccnc(N)n2)nnn1-c1ccc(Cl)cc1Cl	-109.3*
Cc1c(CN(C)Cc2cccc(C(C)(C)C)c2O)cnn1C	-93.1*
O=c1c2c(nc3cc(-c4ccccc4)[nH]n13)CSC2	88.7
Cc1ccc(C(=O)NC(=S)NCCCN2CCOCC2)cc1	-1.6
O=C(OOC(=O)c1ccccc1)c1ccccc1	-43.9
CCCNC(=O)c1ccc(-c2nc(CN3CCc4ccccc43)c(C)o2)cc1	4.0
Cc1cc(C)nc(CCNC(=O)CCNC(=O)c2ccc(F)cc2)n1	2.5
CCCN(c1ccc(OCC)cc1)c1nc(C(=O)OCC)nc2ccccc12	-64.1
O=c1c2ccccc2oc2ccccc12	14.8
CN1CC(=O)N2CCN(Cc3cccn3-c3ncccn3)CC2C1=O (configuration not stated)	-3.5
SMILES	Tg IFNy HTS
CN(C)CCC=C1c2ccccc2C=Cc2ccccc21	-26.5
NC1(C(=O)O)CCN(Cc2ccc3occc3c2)C1 (configuration not stated)	-5.6
COc1ccc(CNc2nc(-c3nnc(-c4cccc(Cl)c4)o3)nc3ccccc23)cc1	-66.8
O=C(Cc1c(F)cccc1Cl)NC(=O)NCCc1c(F)cccc1Cl	-82.9*
COc1ccc(C2c3[nH]c4ccccc4c3CCN2C(=O)c2ccncc2)cc1 (configuration not stated)	117.1
CCc1cccc(NC(=O)CCC(=O)N2CCC[C@H]2COC)c1	4.4
Fc1ccc(C2CCCN2Cc2cc(-c3ccccn3)no2)cc1 (configuration not stated)	-7.5
Nc1nccc2c1ncn2[C@@H]1C=C(CO)[C@@H](O)[C@H]1O	-77.9*
Cc1cccc(C(=O)Nc2ccc(-c3nc(Cn4nc(C)c(C)c4C)c(C)o3)cc2)c1	-90.6*
O=C(c1ccccc1)N1CC[C@@H]2Oc3ccccc3S(=O)(=O)N(CC3CC3)[C@@H]2CC1	-23.7
O=C(O)Cc1ccc(C(=O)CSc2nccc(-c3cccs3)n2)s1	125.4
COC1=CC(=O)C(=O)C/C1=C\C=C\c1ccccc1	7.8
CC(C)c1ccc(NC(=O)Cn2c(=O)cc(-c3nc(C4CC4)no3)c3ccccc32)cc1	-48.8
Cn1cnc2c(NCc3ccccc3)nc(C3CCN(S(C)(=O)=O)CC3)cc21	-8.0
Cc1cc(C)c(N(Cc2ccccc2)S(=O)(=O)c2ccc(OCCNC(=O)c3cc4ccccc4o3)cc2)c(C(=O)NO)c1	-72.3*!
CC1CC(N(C(=O)c2ccco2)c2ccccc2)c2ccccc2N1C(=O)c1ccco1 (configuration not stated)	24.3
COCc1ncc(CN2CCN(Cc3ncccc3C)CC2)cn1	-46.9
O=C(NC1CCCCCC1)c1nc(Nc2ccc(F)cc2)c2ccccc2n1	-20.0
OC1(c2ccc(Cl)c(Cl)c2)CSc2nc3cc(C(F)(F)F)ccc3n21 (configuration not stated)	-83.6*
CS(=O)(=O)c1ccc(C(O)[C@H](CF)NC(=O)C(Cl)Cl)cc1 (some centres not stated)	-77.6*!
CC[C@H]1CN2CCc3cc(OC)c(OC)cc3C2C[C@@H]1CC1NCCc2cc(OC)c(OC)cc21 (some centres not stated)	-79.1*
Cc1ccc(Nc2nc(C(=O)Nc3cccc(C)c3)nc3ccccc23)cc1	-63.5
Cc1cc(-c2c(-c3ccccc3)ncn2CCNc2ccccc2)n[nH]1	1.1
C[C@]12CCC3c4ccc(OC(=O)c5ccccc5)cc4CCC3C1CC[C@@H]2O (some centres not stated)	-86.7*
